Records with an inconclusive call do not appear. Unmarked numbers belong to inactive results. Calls come from the whole dose curve.
Assay: qHTS assay to identify small molecule agonists or antagonists of the thyroid stimulating hormone receptor (TSHR) signaling pathway - wild type cell line counter screen (AID 1259384)
Details: HEK293 wild type, cAMP HTRF counter-screen, stronger effect = higher value; series mostly up to 92.4 µM; cAMP activity change: at the top concentration
Summary of the method: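 Wild-type Hek293 cells, 800/well, 18 h at 37C, then compound with Ro20-1724 for 30 min RT. cAMP by HTRF (cAMP-d2/anti-cAMP cryptate), 1 h RT, fluorescence read. 15 concentrations, triplicates.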
% is set by controls: 0 for no effect and ±100 for the full control effect.

Row | SMILES | cAMP activity change
1 | CCCCN1C=CN(C)C1 | -4.22% [at 18.9 µM]
2 | CCCC(C)C(=O)OCC (centres undefined) | 0.47%
3 | C[C@H]1C[C@H]2[C@@H]3CCC4=CC(=O)C=C[C@]4(C)[C@H]3C(=O)C[C@]2(C)[C@@]1(O)C(=O)CO | -6.1% [at 42.5 µM]
4 | CC[N+](C)(CC)CCOC(=O)C1c2ccccc2Oc2ccccc21 | -4.36% [at 42.5 µM]
5 | CO/N=C(\C(=O)N[C@@H]1C(=O)N2C(C(=O)O)=C(CSc3nc(=O)c(O)nn3C)CS[C@H]12)c1csc(N)n1 | 0.172% [at 42.5 µM]
6 | CC(=O)N[C@H]1[C@H]([C@H](O)[C@H](O)CO)OC(C(=O)O)=C[C@@H]1N=C(N)N | 0.706% [at 42.5 µM]
7 | O=S(=O)(O)c1cccc2c(S(=O)(=O)O)cccc12 | 4.46%
8 | NC(=O)N[C@@H](CCC(=O)O)C(=O)O | 0.501% [at 42.5 µM]
9 | [Ca+2] | 3.11%
10 | Nc1ccccn1 | -1.3%
11 | O=C(O)CC(C(=O)O)S(=O)(=O)O (centres undefined) | -0.55%
12 | CC(=O)C1CCCCC1=O (centres undefined) | 5.88%
13 | CO[C@@]1(NC(=O)C(C(=O)O)c2ccc(O)cc2)C(=O)N2C(C(=O)O)=C(CSc3nnnn3C)CO[C@@H]21 (some centres undefined) | 2.8% [at 42.5 µM]
14 | O=S(=O)(O)c1cccc2ccccc12 | 0.316%
15 | CC[N+](CC)(CC(=O)Nc1c(C)cccc1C)Cc1ccccc1 (tested in a mixture with another compound) | 4.65% [at 42.5 µM]
16 | CN(C)C(=O)Oc1cccc([N+](C)(C)C)c1 | -6.3% [at 42.5 µM]
17 | CC(C)(C)C(=O)Oc1ccc(S(=O)(=O)Nc2ccccc2C(=O)NCC(=O)O)cc1 | 4.9% [at 42.5 µM]
18 | CN(C)CCN(C)CCN(C)C | -1.63%
19 | Cc1c(N)c(=O)n(-c2ccccc2)n1C | -6.88% [at 42.5 µM]
20 | O=C(O)CCCC[P+](c1ccccc1)(c1ccccc1)c1ccccc1 | 0.77% [at 42.5 µM]
21 | COc1cc(C)nc(-n2nc(C)cc2OC)n1 | -2.3% [at 42.5 µM]
22 | CCCCCCCCCCCCCCCCCCO | -2.36% [at 42.5 µM]
23 | Cc1ccc(C(=O)c2ccc(CC(=O)O)n2C)cc1 | -1.46% [at 42.5 µM]
24 | CCCCCCCCCCCCCCC(=O)O | 1.85%
25 | NCCCC(N)(C(=O)O)C(F)F (centres undefined) | 7.88% [at 42.5 µM]
26 | Cc1coc2ccccc2c1=O | 1.59% [at 42.5 µM]
27 | CC(C)COC(=O)c1ccc(N)cc1 | -0.441% [at 42.5 µM]
28 | CN1[C@@H]2CC[C@H]1CC(OC(=O)C(O)c1ccccc1)C2 (some centres undefined) | 3.18% [at 42.5 µM]
29 | COc1cccc(OC)c1C(=O)N[C@@H]1C(=O)N2[C@@H]1SC(C)(C)[C@@H]2C(=O)O | -0.352% [at 42.5 µM]

Reference: PubChem BioAssay (Tox21)
